# Test results published in PubChem BioAssay (NCATS).
# Records with an inconclusive call do not appear. Calls of active or inactive are those of the source. The call rests on the fitted dose curve; in most records, active means well fitted activation curve with a large enough effect; inconclusive means small, poorly fitted or top-dose-only effect, or another doubt; inactive means no such curve, though single readings can be large or run the other way.
# Biological target: Rap guanine nucleotide exchange factor 3 (Homo sapiens) (UniProt O95398)
# Test: Counterscreen qHTS for agonist of cAMP-regulated guanine nucleotide exchange factor 3 (EPAC1) (AID 1645889); further: % of control where 0% means no effect; nearly all actives have a fitted effect of over 40% in size
# Details: EPAC1 Rap1B-BODIPY-GDP exchange, fluorescence; series mostly up to 154 µM; activation: at the top concentration
# Summary of the method: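 Rap1B-BODIPY-GDP 250 nM + GDP 50 uM; cpds 7-pt, final 9.74 nM–152 uM (activator mode) or from 7.32 nM upwards (inhibitor mode); RT; FI 480/540 nm at 5 and 30 min, then ± cAMP, reread.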
row,SMILES,activation
1,CCO[C@H]1OC(C(=O)NCc2ccccc2)=C[C@@H](c2ccc(C(F)(F)F)cc2)[C@@H]1CCCO,-19.8% (inactive)
2,Cc1ccc(NS(=O)(=O)c2ccc(C(=O)N3CC(C)CC(C)C3)cc2)cc1 (stereo not given),-4.34% (inactive)
3,COc1cc(/C=C(\C#N)C(=O)Nc2ccccc2C(=O)O)cc(Cl)c1OC,10.5% (inactive)
4,CC(C)(C)c1ccc(C(=O)N2CCCC(c3nc4c(nnn4Cc4cccc(F)c4)c(=O)[nH]3)C2)cc1 (stereo not given),-12.9% (inactive)
5,COc1cc2nc(N3CCNCC3)nc(N)c2cc1OC,10.6% (inactive)
6,CCC(NC(=O)c1ccccc1NC(=O)c1ccco1)C(=O)NNC(=O)c1ccc(OC)cc1 (stereo not given),9.27% [at 30.8 µM] (inactive)
7,NC(CSC(c1ccccc1)(c1ccccc1)c1cccc2ccccc12)C(=O)O (stereo not given),5.6% [at 30.8 µM] (inactive)
8,C[C@H]1CN([C@@H](C)CO)S(=O)(=O)c2ccc(Br)cc2O[C@@H]1CN(C)Cc1ccccc1,-11.6% (inactive)
9,Cc1cc(C)c(OCC(=O)N(Cc2ccco2)Cc2ccco2)c(C)c1,12.1% (inactive)
10,O=C(Nc1ccccc1N1CCCCC1)c1cnccn1,21.6% [at 30.8 µM] (inactive)
11,CCOc1ccccc1CNC(=O)Cn1nc(C)c2c(C)n(-c3ccc(C)cc3)nc2c1=O,18.3% [at 30.8 µM] (inactive)
12,CCCCOC(=O)C1=C(C)Nc2nnnn2C1c1ccccc1Cl (stereo not given),-6.97% (inactive)
13,CCc1ccc2c(c1)NC(=O)C2(C)Cc1ccc(C(F)(F)F)o1 (stereo not given),-30.3% (inactive)
14,COC(=O)CC1(c2ccc(OC)cc2)C(=O)c2ccccc2C1=O,29.8% (inactive)
15,COc1ccc(N2C(=O)CSC23C(=O)N(Cc2cccc(C(F)(F)F)c2)c2ccccc23)cc1 (stereo not given),11.5% (inactive)
16,CCC(C)(C)c1ccc(OCC(=O)N(C)C)c(C(C)(C)CC)c1,-45.2% (inactive)
17,Cc1ccc(N=Cc2cc3c(cc2[N+](=O)[O-])OCO3)cc1[N+](=O)[O-],-2.33% [at 30.8 µM] (inactive)
18,CCCCn1c(CNC(=O)C23CC4CC(CC(C4)C2)C3)nnc1SCC(=O)Nc1nnc(C)s1,1.72% [at 30.8 µM] (inactive)
19,CCCC[C@@H]1C[C@H]1[C@@H](NC(=O)c1ccco1)c1ccc(Cl)cc1,8.2% (inactive)
20,Cc1ccc(C)c(S(=O)(=O)N2CCN(C(=O)/C=C/c3ccco3)CC2)c1,9.47% (inactive)
21,CC1=CCC[C@@H]2[C@@](C)(CC/C(C)=C/C(=O)O)[C@H](C)CC[C@@]12C,10.7% [at 30.8 µM] (inactive)
22,Cc1cccc(NC(=O)c2ccc(-n3cncn3)c([N+](=O)[O-])c2)c1,23.9% [at 30.8 µM] (inactive)
23,CC1Sc2ccc(C#N)cc2N(Cc2cccc(C(F)(F)F)c2)C1=O (stereo not given),-16.8% (inactive)
24,C=CCn1c(SCC(=O)Nc2cc(Cl)ccc2C(=O)O)nc2sc(C)c(C)c2c1=O,1.53% [at 30.8 µM] (inactive)
25,COc1ccc(N2C(=O)Cc3cc(OC)c(OC)cc3C2c2ccc(F)cc2)cc1 (stereo not given),23.2% (inactive)
